For some assays here: Potency and affinity values are given separately. The source made the active and inactive calls. Unless noted, how the calls were made is not given here.
How the values were obtained:
[1] = antimalarial activity against Dd2 strain (AID 2302;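 active means growth inhibition above 50% at the single 2 µM test dose, taken to imply half-maximal potency below 2 µM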;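 further: 0% = DMSO untreated growth and 100% = chloroquine plus artemisinin killed control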); settings: P. falciparum Dd2 in RBCs, LDH growth readout, 72 h; at 2 µM; hits give high values
[2] = human hepatoma cell viability loss – ATP luminescence, cytotoxicity control for P. falciparum antimalarial project, primary screen (AID 2303;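 active means inhibition above 50%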;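 further: 0% = DMSO wells and 100% = digitonin-killed cells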); settings: HepG2 viability, 24-48 h, at 10 µM, hits give high values
[3] = target: L-lactate dehydrogenase (Plasmodium falciparum (isolate CDC / Honduras)) (UniProt Q27743); test: PfLDH activity inhibition – cell lysate, 3D7 strain, counter-screen for P. falciparum growth inhibition project (AID 2304);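 further: 0% = vehicle and 100% = reference inhibitor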; settings: P. falciparum 3D7 crude extract, LDH APAD/NBT absorbance; at 2 µM; hits give high values
L-lactate dehydrogenase (Plasmodium falciparum (isolate CDC / Honduras)), sequence (Q27743 whole entry, looked up): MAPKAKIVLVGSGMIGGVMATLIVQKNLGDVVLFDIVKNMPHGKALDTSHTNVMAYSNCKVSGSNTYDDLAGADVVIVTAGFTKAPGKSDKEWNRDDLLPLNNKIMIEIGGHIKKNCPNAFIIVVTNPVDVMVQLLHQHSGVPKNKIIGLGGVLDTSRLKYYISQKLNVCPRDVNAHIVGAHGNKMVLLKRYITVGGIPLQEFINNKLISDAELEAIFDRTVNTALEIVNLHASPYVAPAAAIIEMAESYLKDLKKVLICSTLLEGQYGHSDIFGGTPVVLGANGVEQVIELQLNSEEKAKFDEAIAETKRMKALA

[4] = inhibition of 3D7 malaria parasite growth – strain 3D7 (AID 2306);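 further: 0% = DMSO wells and 100% = chloroquine plus artemisinin control wells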; settings: P. falciparum 3D7 erythrocytic growth, LDH absorbance, 72 h; at 2 µM; hits give high values
[5] = target: Calcium-dependent protein kinase 1 (Plasmodium falciparum (isolate 3D7)) (UniProt P62344); test: PfCDPK1 kinase inhibitors, biochemical, TCAMS library (AID 1159585; cut-off not given, nearly all actives have IC50 up to about 0.98 µM;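 further: inhibitors leave more ATP so luminescence rises with inhibition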); settings: recombinant PfCDPK1, Kinase-Glo ATP depletion luminescence
Calcium-dependent protein kinase 1 (Plasmodium falciparum (isolate 3D7)), sequence (P62344 whole entry, looked up): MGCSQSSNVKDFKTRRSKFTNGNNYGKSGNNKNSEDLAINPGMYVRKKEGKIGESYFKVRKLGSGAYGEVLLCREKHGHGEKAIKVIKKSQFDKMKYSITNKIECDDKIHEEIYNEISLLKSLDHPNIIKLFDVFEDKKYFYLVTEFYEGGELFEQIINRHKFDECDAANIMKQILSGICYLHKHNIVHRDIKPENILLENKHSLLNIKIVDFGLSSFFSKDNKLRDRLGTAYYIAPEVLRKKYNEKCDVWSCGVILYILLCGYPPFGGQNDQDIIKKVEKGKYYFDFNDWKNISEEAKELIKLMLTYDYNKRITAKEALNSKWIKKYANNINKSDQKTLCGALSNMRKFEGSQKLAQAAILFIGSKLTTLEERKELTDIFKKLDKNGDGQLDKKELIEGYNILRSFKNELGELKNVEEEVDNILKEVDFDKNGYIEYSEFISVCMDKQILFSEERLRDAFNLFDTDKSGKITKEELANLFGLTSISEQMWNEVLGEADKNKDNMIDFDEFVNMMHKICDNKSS

[6] = target: Plasmodium falciparum protein kinase 6 (PK6, PF3D7_1337100) (UniProt Q8IDW1); test: PfPK6 kinase inhibitors, biochemical, TCAMS library (AID 1159586); settings: recombinant PfPK6, Kinase-Glo ATP depletion luminescence
Plasmodium falciparum protein kinase 6 (PK6, PF3D7_1337100), sequence (Q8IDW1 1-305): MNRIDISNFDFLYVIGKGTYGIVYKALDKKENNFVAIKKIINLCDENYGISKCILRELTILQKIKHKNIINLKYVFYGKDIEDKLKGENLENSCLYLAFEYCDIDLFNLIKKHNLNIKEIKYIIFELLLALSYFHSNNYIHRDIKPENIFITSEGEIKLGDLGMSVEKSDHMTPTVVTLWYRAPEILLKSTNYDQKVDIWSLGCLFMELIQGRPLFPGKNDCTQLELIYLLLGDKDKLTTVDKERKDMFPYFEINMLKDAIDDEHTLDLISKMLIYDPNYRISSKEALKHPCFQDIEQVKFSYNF

[7] = target: Protein kinase 7 (PK7), Plasmodium falciparum 3D7 (PF3D7_0213400) (UniProt Q7YTF7); test: inhibition of Plasmodium PK7 catalytic activity – biochemical, TCAMS antimalarial set, Kinase-Glo luminescence (AID 1159587); settings: recombinant PfPK7, Kinase-Glo ATP depletion luminescence
Protein kinase 7 (PK7), Plasmodium falciparum 3D7 (PF3D7_0213400), sequence (Q7YTF7 1-343): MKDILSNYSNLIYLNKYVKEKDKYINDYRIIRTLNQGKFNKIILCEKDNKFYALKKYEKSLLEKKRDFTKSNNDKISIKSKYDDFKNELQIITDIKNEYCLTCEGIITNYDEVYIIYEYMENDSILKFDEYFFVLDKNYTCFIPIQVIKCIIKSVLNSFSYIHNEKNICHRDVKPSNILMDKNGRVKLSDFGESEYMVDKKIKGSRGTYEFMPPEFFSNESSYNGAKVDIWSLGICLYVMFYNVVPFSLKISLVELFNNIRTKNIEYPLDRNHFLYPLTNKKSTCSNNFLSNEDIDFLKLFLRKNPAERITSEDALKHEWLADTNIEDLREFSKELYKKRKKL

[8] = target: Calcium-dependent protein kinase 4 (Plasmodium falciparum (isolate 3D7)) (UniProt Q8IBS5); test: PfCDPK4 kinase inhibitors, biochemical, TCAMS library (AID 1159588; cut-off not given, nearly all actives have IC50 up to about 0.91 µM); settings: recombinant PfCDPK4, Kinase-Glo ATP depletion luminescence
Calcium-dependent protein kinase 4 (Plasmodium falciparum (isolate 3D7)), sequence (Q8IBS5 whole entry, looked up): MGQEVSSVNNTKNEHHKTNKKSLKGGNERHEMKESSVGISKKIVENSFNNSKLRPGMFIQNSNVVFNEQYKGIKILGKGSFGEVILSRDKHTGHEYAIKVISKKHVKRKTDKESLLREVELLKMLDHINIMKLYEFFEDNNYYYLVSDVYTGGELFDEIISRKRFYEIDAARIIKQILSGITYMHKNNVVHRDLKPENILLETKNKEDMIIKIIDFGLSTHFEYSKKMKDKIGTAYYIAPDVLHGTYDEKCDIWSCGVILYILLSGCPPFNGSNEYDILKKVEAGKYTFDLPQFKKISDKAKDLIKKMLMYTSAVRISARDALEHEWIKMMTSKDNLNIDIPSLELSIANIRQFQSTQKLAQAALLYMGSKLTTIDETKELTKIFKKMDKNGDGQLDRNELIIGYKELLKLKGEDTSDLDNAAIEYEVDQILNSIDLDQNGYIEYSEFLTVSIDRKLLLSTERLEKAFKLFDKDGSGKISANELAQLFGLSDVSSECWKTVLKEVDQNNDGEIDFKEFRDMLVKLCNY

N#Cc1ccc2c(c1)CCN(CCC1CCC(NC(=O)c3cc4ccccc4[nH]3)CC1)CC2 (stereo not given)
inactive: growth inhibition [1] 25% | inhibition [2] 17% | inhibition [3] -1% | outcome [5] | outcome [6] | outcome [7] | outcome [8]
active: growth inhibition [4] 89%

CN1CCN(c2ccc(-c3cccc(NC(=O)c4ccc5ccccc5c4)c3)nn2)CC1
active: growth inhibition [4] 94%
inactive: growth inhibition [1] 26% | inhibition [2] 17% | inhibition [3] -2% | outcome [5] | outcome [6] | outcome [7] | outcome [8]

N#Cc1ccc(-c2nc3c(N4CCCC4)cccc3n2CCNCc2ccccc2)cc1
inactive: inhibition [2] 2% | inhibition [3] -3% | outcome [5] | outcome [6] | outcome [7] | outcome [8]
active: growth inhibition [1] 99% | growth inhibition [4] 100%

NC(N)=NCCCCN(Cc1ccccc1)c1ccccc1
active: growth inhibition [1] 98% | growth inhibition [4] 100%
inactive: inhibition [2] -4% | inhibition [3] -4% | outcome [5] | outcome [6] | outcome [7] | outcome [8]

CCCCCCOc1ccc(N2C(N)=NC(N)=NC2(C)C)cc1
inactive: growth inhibition [1] 0% | inhibition [2] 5% | inhibition [3] 7% | outcome [5] | outcome [6] | outcome [7] | outcome [8]
active: growth inhibition [4] 98%

COc1ccc(CNC(=O)NC2CCN(c3ccnc(Nc4cc(OC)c(OC)c(OC)c4)n3)C2)cc1 (stereo not given)
inactive: inhibition [2] -2% | inhibition [3] 3% | outcome [5] | outcome [6] | outcome [7] | outcome [8]
active: growth inhibition [1] 90% | growth inhibition [4] 91%

O=C(Nc1ccc2nc3n(c(=O)c2c1)CCCCC3)C(=O)N1CCN(c2ccc(F)cc2)CC1
active: growth inhibition [1] 86% | growth inhibition [4] 93%
inactive: inhibition [2] 10% | inhibition [3] -1% | outcome [5] | outcome [6] | outcome [7] | outcome [8]

FC(F)(F)c1ccc(CNCC2CCN(Cc3ccc4c(c3)OCO4)CC2)cc1
active: growth inhibition [4] 80%
inactive: growth inhibition [1] 12% | inhibition [2] 27% | inhibition [3] -5% | outcome [5] | outcome [6] | outcome [7] | outcome [8]

CCOCCCNc1sc(S(=O)(=O)c2ccccc2)nc1S(=O)(=O)c1ccc(C)cc1
active: growth inhibition [1] 87% | growth inhibition [4] 96%
inactive: inhibition [2] -8% | inhibition [3] 1% | outcome [5] | outcome [6] | outcome [7] | outcome [8]

O=C(Cc1cnc[nH]1)Nc1cccc(-c2ccc(-c3nc4ccccc4[nH]3)cc2)c1
inactive: inhibition [2] 7% | inhibition [3] -1% | outcome [5] | outcome [6] | outcome [7] | outcome [8]
active: growth inhibition [1] 72% | growth inhibition [4] 99%

COc1cc2nc(N3CCC(NC(=O)c4cccc(N(C)C)c4)CC3)nc(N)c2cc1OC
inactive: growth inhibition [1] 0% | inhibition [2] 6% | inhibition [3] 1% | outcome [5] | outcome [6] | outcome [7] | outcome [8]
active: growth inhibition [4] 98%

CN1CCC(Oc2ccc(CN3CC[C@H](NC(=O)c4ccc(Cl)c(F)c4)C3)c3ccccc23)C1 (stereo not given in full)
inactive: inhibition [3] 3% | outcome [5] | outcome [6] | outcome [7] | outcome [8]
active: growth inhibition [1] 65% | inhibition [2] 51% | growth inhibition [4] 101%

Nc1cc(-c2ccc(Br)cc2O)nc2ccccc12
inactive: inhibition [2] 23% | inhibition [3] 0% | outcome [5] | outcome [6] | outcome [7] | outcome [8]
active: growth inhibition [1] 50% | growth inhibition [4] 100%

N[C@@H](Cc1ccc(O)cc1)C(=O)NC(c1ccccc1)c1c(O)ccc2ccccc12 (stereo not given in full)
active: growth inhibition [1] 95% | growth inhibition [4] 95%
inactive: inhibition [2] 6% | inhibition [3] 2% | outcome [5] | outcome [6] | outcome [7] | outcome [8]

CCOC(=O)CCCCCNC[C@H](O)c1ccccc1
active: growth inhibition [4] 98%
inactive: growth inhibition [1] 0% | inhibition [2] 2% | inhibition [3] 5% | outcome [5] | outcome [6] | outcome [7] | outcome [8]

O=c1cc(NCCCNC(c2ccccc2)c2ccc(Cl)c(Cl)c2)[nH]c2ccccc12 (stereo not given)
inactive: inhibition [2] 13% | inhibition [3] 3% | outcome [5] | outcome [6] | outcome [7] | outcome [8]
active: growth inhibition [1] 94% | growth inhibition [4] 89%

FC(F)(F)c1ccccc1OCc1cc(-c2ccncc2)c(COc2ccccc2C(F)(F)F)cc1C1=CCNCC1
inactive: inhibition [2] 31% | inhibition [3] -2% | outcome [5] | outcome [6] | outcome [7] | outcome [8]
active: growth inhibition [1] 81% | growth inhibition [4] 98%

CCCCCCN1CCC(NCc2cccc3ccccc23)CC1
inactive: growth inhibition [1] 12% | inhibition [2] 21% | inhibition [3] 0% | outcome [5] | outcome [6] | outcome [7] | outcome [8]
active: growth inhibition [4] 95%

O=C(Nc1ccc(F)c([N+](=O)[O-])c1)Nc1cc(C(F)(F)F)ccc1Cl
inactive: inhibition [2] 5% | inhibition [3] 0% | outcome [5] | outcome [6] | outcome [7] | outcome [8]
active: growth inhibition [1] 86% | growth inhibition [4] 101%

Cc1ccc(NC(=O)c2ccc(N3CCC(c4ccccc4C)CC3)nc2)cc1
inactive: inhibition [2] 49% | inhibition [3] 3% | outcome [5] | outcome [6] | outcome [7] | outcome [8]
active: growth inhibition [1] 72% | growth inhibition [4] 83%

Cc1nnsc1C(=O)Nc1cccc(-c2ccc(-c3nc4ccc(C(F)(F)F)cc4[nH]3)cc2)c1
active: growth inhibition [1] 97% | inhibition [2] 62% | growth inhibition [4] 99%
inactive: inhibition [3] 3% | outcome [5] | outcome [6] | outcome [7] | outcome [8]

Cc1ccc2[nH]c(-c3ccc(C(=O)NC4CCN(Cc5ccccc5)CC4)cc3)nc2c1C
inactive: growth inhibition [1] 46% | inhibition [2] 22% | inhibition [3] -2% | outcome [5] | outcome [6] | outcome [7] | outcome [8]
active: growth inhibition [4] 102%

COc1cccc(NC(=O)Nc2ccc(Nc3nc(C)cc(N4CCCC4)n3)cc2)c1
inactive: inhibition [2] 28% | inhibition [3] -1% | outcome [5] | outcome [6] | outcome [7] | outcome [8]
active: growth inhibition [1] 100% | growth inhibition [4] 101%

O=C(NCc1cccc(C(F)(F)F)c1)[C@@H]1CCCN1C(=O)c1ccc(O)c(-c2ccc(Cl)c(Cl)c2)c1
inactive: inhibition [2] -3% | inhibition [3] 2% | outcome [5] | outcome [6] | outcome [7] | outcome [8]
active: growth inhibition [1] 97% | growth inhibition [4] 99%

CCOc1ccc2nc(C)cc(NN=Cc3ccccc3[N+](=O)[O-])c2c1
active: growth inhibition [1] 99% | inhibition [2] 91% | growth inhibition [4] 101%
inactive: inhibition [3] -5% | outcome [5] | outcome [6] | outcome [7] | outcome [8]

O=S(=O)(c1ccc(Oc2ccccc2)cc1)N(CCC(O)(C(F)(F)F)C(F)(F)F)Cc1cccc(O)c1
inactive: inhibition [2] -13% | inhibition [3] 5% | outcome [5] | outcome [6] | outcome [7] | outcome [8]
active: growth inhibition [1] 99% | growth inhibition [4] 102%

CCc1nc(N)nc(N)c1-c1cccc(Cl)c1
inactive: growth inhibition [1] 1% | inhibition [3] 2% | outcome [5] | outcome [6] | outcome [7] | outcome [8]
active: inhibition [2] 60% | growth inhibition [4] 94%

Cc1ccc(C(C(=O)Nc2ccc(N3CCNCC3)c(Cl)c2)c2ccccc2)cc1 (stereo not given)
inactive: inhibition [2] 23% | inhibition [3] -2% | outcome [5] | outcome [6] | outcome [7] | outcome [8]
active: growth inhibition [1] 93% | growth inhibition [4] 97%

COc1ccc(CNCc2cccc(-c3cccc(-c4nc5ccc(F)cc5[nH]4)c3)c2)cc1
inactive: inhibition [2] 18% | inhibition [3] 5% | outcome [5] | outcome [6] | outcome [7] | outcome [8]
active: growth inhibition [1] 55% | growth inhibition [4] 100%

O=c1cc(NCCCCNCc2ccc(Br)c(Br)c2)[nH]c2ccccc12
active: growth inhibition [4] 98%
inactive: growth inhibition [1] 14% | inhibition [2] 13% | inhibition [3] 2% | outcome [5] | outcome [6] | outcome [7] | outcome [8]

O=C(c1ccc(Cl)cc1)C1CCN(CCCOc2ccc3c(c2)CCNCC3)CC1
inactive: growth inhibition [1] 23% | inhibition [3] -2% | outcome [5] | outcome [6] | outcome [7] | outcome [8]
active: inhibition [2] 78% | growth inhibition [4] 93%

Clc1cc(Nc2ccnc3ccc(Br)cc23)ccc1Oc1ccc(Cl)c2ccccc12
active: growth inhibition [1] 86% | growth inhibition [4] 99%
inactive: inhibition [2] 6% | inhibition [3] 3% | outcome [5] | outcome [6] | outcome [7] | outcome [8]

O=C(/C=C/c1ccc(Cl)c(Cl)c1)NCCCCCN1CCC(NC(=O)Nc2ccc(Cl)cc2F)CC1
inactive: growth inhibition [1] 40% | inhibition [3] -8% | outcome [5] | outcome [6] | outcome [7] | outcome [8]
active: inhibition [2] 100% | growth inhibition [4] 101%

N#Cc1ccc(C(=O)Nc2cccc(-c3ccc(CN4CCCC4)cc3)c2)cc1
inactive: growth inhibition [1] -2% | inhibition [2] 13% | inhibition [3] -2% | outcome [5] | outcome [6] | outcome [7] | outcome [8]
active: growth inhibition [4] 99%

O=C(Nc1cccc(-c2ccc(-c3nc4ccc(F)cc4[nH]3)cc2)c1)c1csnn1
inactive: growth inhibition [1] 31% | inhibition [2] 22% | inhibition [3] 0% | outcome [5] | outcome [6] | outcome [7] | outcome [8]
active: growth inhibition [4] 94%

NCc1ccc(CNCc2cccc(-c3cccc(-c4nc5ccccc5[nH]4)c3)c2)cc1
inactive: growth inhibition [1] 11% | inhibition [2] 7% | inhibition [3] -7% | outcome [5] | outcome [6] | outcome [7] | outcome [8]
active: growth inhibition [4] 101%

c1cc(CNCCc2ccncc2)cc(-c2ccc(-c3nc4ccccc4[nH]3)s2)c1
active: growth inhibition [1] 97% | growth inhibition [4] 101%
inactive: inhibition [2] 1% | inhibition [3] -3% | outcome [5] | outcome [6] | outcome [7] | outcome [8]

CC(C)N=C(N)NN=Cc1ccc(Cl)c(Cl)c1
active: growth inhibition [4] 101%
inactive: growth inhibition [1] 12% | inhibition [2] -8% | inhibition [3] -2% | outcome [5] | outcome [6] | outcome [7] | outcome [8]

NC(=O)C1CCN(Cc2ccc(-c3cccc(-c4nc5ccc(F)cc5[nH]4)c3)cc2)CC1
inactive: growth inhibition [1] 3% | inhibition [2] 10% | inhibition [3] -8% | outcome [5] | outcome [6] | outcome [7] | outcome [8]
active: growth inhibition [4] 90%

Nc1ccc2[nH]cc(C3CCN(CC4CCN(C(=O)/C=C/c5ccc(Cl)c(Cl)c5)CC4)CC3)c2n1
active: growth inhibition [1] 97% | inhibition [2] 53% | growth inhibition [4] 99%
inactive: inhibition [3] -2% | outcome [5] | outcome [6] | outcome [7] | outcome [8]

From PubChem BioAssay
